Assay results: ChEMBL document CHEMBL3988442, “University of Dundee, Small-Polar-MMV Screening Library” (2021)
For some of these results: Potency and affinity values are given separately.

Legend:
Parameters in all cases: scale not given: direction of the effect not stated beside the values
[1] = molecular target: Protein translocase subunit SecA (Escherichia coli (strain K12)) (UniProt P10408); test: Assay to Identify E. coli SecA ATPase Inhibitors; format: functional; conditions: 30 µM
[2] = molecular target: T1, Ubiquitin-activating enzyme e1, putative (Leishmania donovani (strain BPK282A1)) (UniProt E9BSI1); test: Leishmania donovani Ubiquitin Activating Enzyme (LdE1); format: functional; conditions: 30 µM
T1 sequence (whole entry): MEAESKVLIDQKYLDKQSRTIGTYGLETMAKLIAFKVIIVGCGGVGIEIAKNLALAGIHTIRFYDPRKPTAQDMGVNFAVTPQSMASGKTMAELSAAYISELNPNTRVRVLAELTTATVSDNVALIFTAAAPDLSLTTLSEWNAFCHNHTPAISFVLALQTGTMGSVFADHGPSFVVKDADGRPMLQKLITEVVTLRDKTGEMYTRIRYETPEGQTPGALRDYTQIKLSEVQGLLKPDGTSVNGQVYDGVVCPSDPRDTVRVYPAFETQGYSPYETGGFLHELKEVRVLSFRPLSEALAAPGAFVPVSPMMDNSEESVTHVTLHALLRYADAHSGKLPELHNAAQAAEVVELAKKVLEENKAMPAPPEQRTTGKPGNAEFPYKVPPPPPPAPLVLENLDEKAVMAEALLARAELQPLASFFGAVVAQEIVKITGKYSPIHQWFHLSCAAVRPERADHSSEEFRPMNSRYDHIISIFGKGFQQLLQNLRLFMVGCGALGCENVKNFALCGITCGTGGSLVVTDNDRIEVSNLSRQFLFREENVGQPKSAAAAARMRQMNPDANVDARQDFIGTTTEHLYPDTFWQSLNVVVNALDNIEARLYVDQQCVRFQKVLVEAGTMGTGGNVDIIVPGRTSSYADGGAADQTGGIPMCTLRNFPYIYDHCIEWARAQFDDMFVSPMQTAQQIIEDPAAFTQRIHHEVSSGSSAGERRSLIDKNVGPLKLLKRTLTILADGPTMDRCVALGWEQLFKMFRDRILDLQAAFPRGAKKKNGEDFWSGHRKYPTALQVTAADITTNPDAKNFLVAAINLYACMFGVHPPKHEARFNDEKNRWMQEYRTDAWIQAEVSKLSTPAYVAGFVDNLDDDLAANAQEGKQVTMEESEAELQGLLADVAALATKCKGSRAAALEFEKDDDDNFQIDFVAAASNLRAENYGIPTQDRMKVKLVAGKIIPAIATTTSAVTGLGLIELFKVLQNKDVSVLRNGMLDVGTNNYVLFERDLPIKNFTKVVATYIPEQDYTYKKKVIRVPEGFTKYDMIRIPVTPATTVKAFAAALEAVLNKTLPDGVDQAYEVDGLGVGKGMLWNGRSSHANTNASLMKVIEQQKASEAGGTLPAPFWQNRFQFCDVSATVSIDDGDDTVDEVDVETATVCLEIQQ

[3] = molecular target: AMP-activated protein kinase, AMPK (Homo sapiens) (UniProt P54646+O43741+P54619+Q9UGJ0+Q9Y478+Q13131+Q9UGI9); test: AMP-dependent Kinase enzyme assay. An in vitro enzyme assay that detects ADP turnover that is directly proportional to AMPK activity. This uses naive AMPK that is activated during the assay with MK-8722; format: functional; conditions: 30 µM
[4] = molecular target: Sialic acid-binding Ig-like lectin 9 (Homo sapiens) (UniProt Q9Y336); test: Hs-Siglec9 ALPHAscreen SOP 20170721; conditions: 10 µM
Sialic acid-binding Ig-like lectin 9 (Homo sapiens), sequence (Q9Y336 whole entry): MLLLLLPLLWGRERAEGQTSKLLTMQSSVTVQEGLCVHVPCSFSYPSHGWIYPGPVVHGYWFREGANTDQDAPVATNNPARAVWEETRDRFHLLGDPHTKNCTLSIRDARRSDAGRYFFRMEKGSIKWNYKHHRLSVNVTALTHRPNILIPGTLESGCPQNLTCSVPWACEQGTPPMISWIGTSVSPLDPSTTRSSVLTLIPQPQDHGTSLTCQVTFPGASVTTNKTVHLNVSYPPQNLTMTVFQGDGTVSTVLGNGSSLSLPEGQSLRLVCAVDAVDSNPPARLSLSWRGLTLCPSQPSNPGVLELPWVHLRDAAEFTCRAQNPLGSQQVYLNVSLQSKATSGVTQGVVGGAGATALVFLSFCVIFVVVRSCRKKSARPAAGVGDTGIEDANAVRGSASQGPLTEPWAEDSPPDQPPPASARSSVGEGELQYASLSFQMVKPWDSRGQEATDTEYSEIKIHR

[5] = test system: Trypanosoma cruzi; test: Trypanosoma cruzi phosphomannomutase and mannose-1-phosphate guanylyltransferase assay; format: functional; conditions: 10 µM
[6] = molecular target: T2, Arginase-2, mitochondrial (Homo sapiens) (UniProt P78540); test: in vitro enzyme assay to detect the production of urea directly proportional to the activity of Arginase II; format: functional; conditions: 33.3 µM; further: in the data most compounds retested in dose-response had high values
T2 sequence (whole entry): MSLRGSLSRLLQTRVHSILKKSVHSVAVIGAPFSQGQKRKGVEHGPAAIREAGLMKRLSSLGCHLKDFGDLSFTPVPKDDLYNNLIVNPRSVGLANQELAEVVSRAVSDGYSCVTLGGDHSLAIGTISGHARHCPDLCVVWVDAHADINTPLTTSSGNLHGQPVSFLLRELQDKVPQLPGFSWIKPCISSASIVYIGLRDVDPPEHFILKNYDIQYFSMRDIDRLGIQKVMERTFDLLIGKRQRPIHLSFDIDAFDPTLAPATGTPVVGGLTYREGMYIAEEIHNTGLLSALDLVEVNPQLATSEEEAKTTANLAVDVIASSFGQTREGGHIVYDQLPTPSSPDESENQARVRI

[7] = molecular target: T3, Proteasome subunit beta (Trypanosoma cruzi) (UniProt O96673); test: Trypanosoma cruzi proteasome chymotrypsin-like activity (TcProtChymo) assay.; further: in the data most compounds retested in dose-response had high values; format: functional; conditions: 9.37 µM
T3 sequence (whole entry): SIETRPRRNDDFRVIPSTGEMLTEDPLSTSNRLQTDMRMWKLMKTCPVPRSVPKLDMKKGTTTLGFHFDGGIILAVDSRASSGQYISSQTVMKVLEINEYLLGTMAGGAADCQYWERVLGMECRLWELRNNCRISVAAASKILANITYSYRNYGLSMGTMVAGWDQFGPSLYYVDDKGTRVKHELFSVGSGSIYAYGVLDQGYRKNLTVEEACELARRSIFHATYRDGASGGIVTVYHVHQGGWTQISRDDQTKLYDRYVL

[8] = species: Homo sapiens; test: To identify inhibition of the IFN signalling (Jak-Stat) pathway via expression of an eGFP reporter gene under the control of an IFN-stimulated response element (ISRE) containing MxA promoter.; format: functional; conditions: 30 µM
[9] = molecular target: T4, Tyrosyl-tRNA synthetase, putative (Trypanosoma cruzi (strain CL Brener)) (UniProt Q4DSP6); test: Trypanosoma cruzi tyrosyl tRNA synthetase (TcYRS) _High Tyrosine SOP; format: functional; conditions: 30 µM; further: in the data most compounds retested in dose-response had high values
T4 sequence (whole entry): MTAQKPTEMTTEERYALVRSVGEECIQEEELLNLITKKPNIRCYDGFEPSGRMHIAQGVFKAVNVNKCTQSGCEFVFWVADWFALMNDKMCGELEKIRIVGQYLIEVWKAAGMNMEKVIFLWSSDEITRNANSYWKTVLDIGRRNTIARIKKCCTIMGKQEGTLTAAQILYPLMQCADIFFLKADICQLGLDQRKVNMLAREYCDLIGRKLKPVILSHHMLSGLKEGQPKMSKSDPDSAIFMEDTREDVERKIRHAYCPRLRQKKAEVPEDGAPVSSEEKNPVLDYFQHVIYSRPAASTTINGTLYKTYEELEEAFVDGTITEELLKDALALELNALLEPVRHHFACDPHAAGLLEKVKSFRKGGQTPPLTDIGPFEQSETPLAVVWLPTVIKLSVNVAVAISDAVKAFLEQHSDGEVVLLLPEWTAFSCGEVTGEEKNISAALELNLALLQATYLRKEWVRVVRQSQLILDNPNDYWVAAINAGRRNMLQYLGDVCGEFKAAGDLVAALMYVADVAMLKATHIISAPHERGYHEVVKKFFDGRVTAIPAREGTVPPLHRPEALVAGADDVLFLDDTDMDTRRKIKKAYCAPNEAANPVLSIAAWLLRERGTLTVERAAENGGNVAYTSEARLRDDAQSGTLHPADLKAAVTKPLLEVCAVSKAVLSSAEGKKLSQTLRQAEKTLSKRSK

[10] = molecular target: T4, Tyrosyl-tRNA synthetase, putative (Trypanosoma cruzi (strain CL Brener)); test: Trypanosoma cruzi tyrosyl tRNA synthetase (TcYRS) SOP; format: functional; conditions: 30 µM
[11] = molecular target: Chromo domain-containing protein 1 (Saccharomyces cerevisiae (strain ATCC 204508 / S288c) (Baker's yeast)) (UniProt P32657); test: ScCHD-1 Enzyme Inhibition Assay; format: functional; conditions: 30 µM; further: in the data most compounds retested in dose-response had high values
Chromo domain-containing protein 1 (Saccharomyces cerevisiae (strain ATCC 204508 / S288c) (Baker's yeast)), sequence (P32657 whole entry, the tested form may be a part): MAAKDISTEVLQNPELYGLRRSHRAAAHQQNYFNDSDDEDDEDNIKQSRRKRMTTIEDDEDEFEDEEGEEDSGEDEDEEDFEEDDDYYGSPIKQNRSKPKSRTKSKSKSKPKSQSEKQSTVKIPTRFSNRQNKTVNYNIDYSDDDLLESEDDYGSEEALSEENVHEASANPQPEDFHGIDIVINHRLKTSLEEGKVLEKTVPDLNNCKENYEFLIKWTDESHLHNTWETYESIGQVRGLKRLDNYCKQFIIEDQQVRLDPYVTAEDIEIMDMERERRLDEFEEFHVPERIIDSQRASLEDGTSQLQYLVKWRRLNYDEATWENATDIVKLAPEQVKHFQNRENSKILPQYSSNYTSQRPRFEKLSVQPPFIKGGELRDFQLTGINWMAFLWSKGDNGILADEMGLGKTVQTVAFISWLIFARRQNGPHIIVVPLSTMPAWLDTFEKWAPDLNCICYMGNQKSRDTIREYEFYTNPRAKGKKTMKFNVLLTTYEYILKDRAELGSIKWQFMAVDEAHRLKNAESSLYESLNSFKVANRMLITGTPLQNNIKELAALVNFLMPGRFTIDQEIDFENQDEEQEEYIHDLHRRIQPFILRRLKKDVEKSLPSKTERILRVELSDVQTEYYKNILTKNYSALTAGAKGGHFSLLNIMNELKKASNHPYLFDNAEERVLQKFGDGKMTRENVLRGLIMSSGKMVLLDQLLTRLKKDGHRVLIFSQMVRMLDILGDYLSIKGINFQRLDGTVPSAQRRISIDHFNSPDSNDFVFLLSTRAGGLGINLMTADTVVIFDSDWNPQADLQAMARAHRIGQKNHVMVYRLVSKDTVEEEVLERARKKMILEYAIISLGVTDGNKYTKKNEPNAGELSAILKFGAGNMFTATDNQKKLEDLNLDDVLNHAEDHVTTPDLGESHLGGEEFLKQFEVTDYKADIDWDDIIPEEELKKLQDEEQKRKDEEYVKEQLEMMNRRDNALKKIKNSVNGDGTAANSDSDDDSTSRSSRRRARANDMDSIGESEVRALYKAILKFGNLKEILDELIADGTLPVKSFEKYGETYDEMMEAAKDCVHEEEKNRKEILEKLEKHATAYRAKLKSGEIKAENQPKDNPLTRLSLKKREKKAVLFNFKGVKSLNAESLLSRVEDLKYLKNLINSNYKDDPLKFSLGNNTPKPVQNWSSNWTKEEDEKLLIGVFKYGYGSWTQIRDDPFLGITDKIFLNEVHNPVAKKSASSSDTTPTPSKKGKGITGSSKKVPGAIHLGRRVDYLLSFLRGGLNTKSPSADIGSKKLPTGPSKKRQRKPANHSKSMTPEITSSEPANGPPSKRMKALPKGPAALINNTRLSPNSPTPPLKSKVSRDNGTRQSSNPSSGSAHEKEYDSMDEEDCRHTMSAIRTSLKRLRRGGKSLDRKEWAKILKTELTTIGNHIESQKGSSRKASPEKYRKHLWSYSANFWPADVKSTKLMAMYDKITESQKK

Protein translocase subunit SecA (Escherichia coli (strain K12)), sequence (P10408 whole entry): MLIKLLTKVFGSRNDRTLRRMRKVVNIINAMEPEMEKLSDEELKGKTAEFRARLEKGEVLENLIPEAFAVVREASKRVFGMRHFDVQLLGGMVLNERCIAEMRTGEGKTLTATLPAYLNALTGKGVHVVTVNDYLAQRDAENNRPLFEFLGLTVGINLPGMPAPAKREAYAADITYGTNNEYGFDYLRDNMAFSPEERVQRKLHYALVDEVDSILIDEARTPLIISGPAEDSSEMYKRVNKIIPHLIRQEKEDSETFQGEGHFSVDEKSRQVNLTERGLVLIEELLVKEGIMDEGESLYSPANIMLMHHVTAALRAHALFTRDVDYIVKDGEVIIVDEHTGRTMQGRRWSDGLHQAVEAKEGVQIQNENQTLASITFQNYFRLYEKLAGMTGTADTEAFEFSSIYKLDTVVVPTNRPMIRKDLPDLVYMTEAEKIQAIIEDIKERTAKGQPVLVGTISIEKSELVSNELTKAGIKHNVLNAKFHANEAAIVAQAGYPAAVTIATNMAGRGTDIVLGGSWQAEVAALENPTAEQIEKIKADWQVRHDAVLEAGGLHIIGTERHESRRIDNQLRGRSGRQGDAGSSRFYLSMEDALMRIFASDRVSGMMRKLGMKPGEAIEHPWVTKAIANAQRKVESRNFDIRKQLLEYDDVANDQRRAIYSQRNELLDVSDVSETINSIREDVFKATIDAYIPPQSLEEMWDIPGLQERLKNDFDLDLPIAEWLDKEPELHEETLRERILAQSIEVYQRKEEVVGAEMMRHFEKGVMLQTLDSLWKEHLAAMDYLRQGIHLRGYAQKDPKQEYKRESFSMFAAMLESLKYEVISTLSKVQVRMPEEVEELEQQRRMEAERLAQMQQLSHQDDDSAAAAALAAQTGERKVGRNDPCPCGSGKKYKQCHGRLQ

Compound	Percent Effect [1]	Percent Effect [2]	Percent Effect [3]	Percent Effect [4]	Percent Effect [5]	Percent Effect [6]	Percent Effect [7]	Percent Effect [8]	Percent Effect [9]	Percent Effect [10]	Percent Effect [11]
CCCOCCN1CCC2(CC1)CC(c1ccccc1)C(=O)N2C (stereo not given)	6.56%	5.33%	-0.289%	-1.03%	-9.45%	-4.69%	18.8%	48.6%	-2.73%	1.24%	-5.61%
CCCc1cc(C(=O)N(C)Cc2cccc3ncccc23)n(C)n1	-4.03%	15.6%	2.46%	20.3%	3.25%	-19.3%	14.6%	36.1%	7.53%	18.5%	-8.05%
Cc1cc(CNC(=O)NC(C)c2ccncc2)no1 (stereo not given)	-0.908%	7.79%	2.08%	2.87%	-8.36%	-1.38%	12.7%	11.9%	2.15%	6.17%	-1.85%
CC(C)Cc1noc(CN2CCN(CCOc3ccc(Cl)cc3)CC2)n1	-5.56%	21.1%	-0.366%	9.07%	5.08%	-3.83%	14.7%	32.7%	5.39%	19.5%	-8.42%
c1ccc(CN2CCCC(c3nccnc3-n3ccnc3)C2)cc1 (stereo not given)	-1.15%	10.7%	4.45%	-1.75%	0.591%	-0.233%	14.5%	7.14%	5.32%	6.41%	-0.742%
